This is an account of results in ChEMBL document CHEMBL3433997, “St. Jude Leishmania screening dataset” (2016).

Holding throughout (format): functional
In test [1] the target is Solute carrier family 2, facilitated glucose transporter member 1 (Homo sapiens) (UniProt P11166). The experiment in a line: ST_JUDE_LEISH: Cytotoxicity at 2uM final concentration against transgenic Leishmania Mexicana promastigotes LmGLUT1 that are glucose transport deficient and complemented with the human glucose transporter GLUT1. Activity is measured by DNA content using SYBR green in vitro.

Test [2] concerns the target Hexose transporter 1 (Plasmodium falciparum) (UniProt O97467). The experiment in a line: ST_JUDE_LEISH: Cytotoxicity at 2uM final concentration against transgenic Leishmania Mexicana promastigotes LmPfHT that are glucose transport deficient and complemented with the Plasmodium falciparum hexose transporter. Activity is measured by DNA content using SYBR green in vitro.

Test [3] deals with Glucose transporter (Leishmania mexicana) (UniProt O61059). Briefly: ST_JUDE_LEISH: Cytotoxicity at 2uM final concentration against transgenic Leishmania Mexicana promastigotes LmGT2 that are glucose transport deficient and complemented with the L. Mexicana glucose transporter 2. Activity is measured by DNA content using SYBR green in vitro.

By inhibition is commonly meant the change of the read-out against control, counted positive when it falls.

Sequence of Solute carrier family 2, facilitated glucose transporter member 1 (Homo sapiens) (P11166 whole entry): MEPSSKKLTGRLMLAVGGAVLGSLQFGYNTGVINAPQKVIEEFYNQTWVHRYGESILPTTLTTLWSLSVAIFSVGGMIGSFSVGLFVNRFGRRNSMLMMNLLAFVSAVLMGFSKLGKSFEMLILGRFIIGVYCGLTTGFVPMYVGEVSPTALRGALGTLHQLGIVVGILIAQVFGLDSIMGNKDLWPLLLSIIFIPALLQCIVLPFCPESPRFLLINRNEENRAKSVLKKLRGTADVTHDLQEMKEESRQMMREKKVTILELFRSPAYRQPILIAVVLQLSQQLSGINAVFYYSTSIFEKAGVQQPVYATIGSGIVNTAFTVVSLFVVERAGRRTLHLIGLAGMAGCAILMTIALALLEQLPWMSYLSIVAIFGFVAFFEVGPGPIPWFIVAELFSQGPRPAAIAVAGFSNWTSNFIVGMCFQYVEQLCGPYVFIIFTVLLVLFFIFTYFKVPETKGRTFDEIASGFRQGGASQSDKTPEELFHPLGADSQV

For the molecule `COc1cc(NCC(C)CNCc2cn(Cc3ccccc3)c3ccccc23)nc2ccccc12` (stereo not given), the results for the inhibition in test [1], in test [2] and in test [3] were 3.78%, 6.19% and 6.44%, respectively.
Turning to `COc1ccc(-c2ccc(NC(=O)c3ccc(Cl)cc3)cc2)cc1CN1CCC(O)CC1`, the figures for the inhibition in test [1], in test [2] and in test [3] were 3.31%, 2.62% and 2.54%, respectively.
Regarding `CN1CCN(CCCCNc2c3ccccc3nc3ccccc23)CC1`, the values for the inhibition in test [1], in test [2] and in test [3] were 23%, 11.7% and 14.6%, respectively.
`CC(Cc1ccc(OCCCCOc2ccccc2)cc1)NCCc1ccc(Oc2ccccc2)cc1` (stereo not given): the inhibition in test [1] was 87.5%; in test [2] it was 84.7%; in test [3], 78.2%.
On the same counts, the results for `COC(=O)c1ccc(CN2CCC(N(Cc3cccc(Oc4ccccc4)c3)S(=O)(=O)c3ccc(NC(C)=O)cc3)CC2)cc1` are 0.23%, 0.78% and 0.32%.
`Cc1cc(CN2C(=O)C(c3ccccc3)(c3ccccc3)N=C2N)c(C(F)(F)F)o1`: the inhibition was 6.61% in test [1], 9.85% in test [2] and 6.9% in test [3].
Turning to `Cc1ccc2[nH]cc(/C=C/C(=O)NC3CCC(CCN4CCc5ccc(C#N)cc5CC4)CC3)c2c1` (stereo not given), the values for the inhibition in test [1], in test [2] and in test [3] were 0.83%, 4.1% and -2.82%, respectively.
Turning to `O=C(Nc1cc(Cl)c(Cl)cc1NC(=O)c1cccc(-c2ccccc2)c1O)c1cccc(-c2ccccc2)c1O`, the values for the inhibition in test [1], in test [2] and in test [3] were 5.1%, 0.97% and 2.6%, respectively.
On the same counts, the results for `O=C(Nc1cc(F)c(F)c(-c2cccnc2)c1)N1CCc2cc(Cl)c(Cl)cc21` are 0.67%, -1.8% and -0.31%.
In the same order, the values of `CCC(NCc1ccc(-c2cncc(C(=O)NCC(C)C)c2)cc1)c1ccccc1` (stereo not given) are 7.89%, 7.18% and 8.76%.
In the same order, the values of `Cc1cc(NCCc2ccccc2)nc(NC(=N)Nc2ccccc2Cl)n1` are 9.69%, 7.74% and 7.34%.
In the case of `Cc1cc(C(=O)NC2CCN(CC3(c4ccccc4)CCCCC3)CC2)on1`, the figures for the inhibition in test [1], in test [2] and in test [3] were 1.62%, 0.59% and -0.45%, respectively.
For `CN1CCc2cc(NS(=O)(=O)c3ccc(-c4ccc(Cl)s4)cc3)c(N3CCCCC3)cc2CC1`, the inhibition in test [1] was -0.61%; in test [2] it was 0.7%; in test [3], -2.07%.
As for `CC(C)Oc1cc2c(cc1NS(=O)(=O)c1ccc(-c3ccc(Cl)cc3)cc1F)CCN(C)CC2`, the inhibition in test [1] was 1.27%; in test [2], 0.75%; in test [3], -0.15%.
On the same counts, the results for `Cc1ccc(CNC(=O)[C@H](CCCN)Nc2cc(C)nc(NCC3CCCCC3)n2)cc1` are 1.46%, 1.17% and 0.32%.
In the same order, the values of `COc1ccc(Nc2nccc(N3CCC(NC(=O)c4cc5ccccc5s4)C3)n2)cc1` (stereo not given) are -3.12%, 1.28% and -1.61%.
Consider `COc1ccc(OCCCON2C(=N)N=C(N)NC2(C)C)cc1`, for which the results for the inhibition in test [1], in test [2] and in test [3] were 5%, 1.09% and 1.17%, respectively.
Turning to `CC12CN3CC(C)(CN(C1)C3c1cc(Br)ccc1O)C2O` (stereo not given), the inhibition is -3.78% in test [1], -1.64% in test [2] and 4.22% in test [3].
`CCCC(C)Nc1nc(C)cc(N[C@@H](Cc2ccccc2)C(=O)NCCOc2ccccc2)n1` (stereo not given in full): the inhibition is 4.27% in test [1], 3.26% in test [2] and 1.16% in test [3].
In the same order, the values of `O=C(Nc1ccnc(N2CC3CC2CN3Cc2cccc(O)c2)c1)c1ccc(F)cc1` (stereo not given) are 0.07%, -1.27% and 1.75%.
On the same counts, the results for `Cc1ccc2nc(-c3ccc(C(=O)NC4CCN(Cc5ccccc5)CC4)s3)[nH]c2c1` are -1.39%, 1.8% and 1.22%.
In the same order, the values of `COc1cc(OC)cc(-c2nn(-c3ccc([N+](=O)[O-])cc3Cl)c(=S)n2Cc2ccco2)c1` are -1.56%, -0.65% and 2.4%.
On to `O=C(/C=C/c1ccc(Cl)cc1Cl)N1CCC(CCN2CCC(c3c[nH]c4ccccc34)CC2)CC1`, for which the inhibition in test [1] is 3.54%; in test [2], 4.28%; in test [3], 5.09%.
On the same counts, the results for `O=C(NCCCCN1CCC(c2ccc(OC(F)(F)F)cc2)CC1)c1ccc(NC(=O)c2ccc(Cl)cc2)cc1` are -1.27%, 0.81% and -1.72%.
On the same counts, the results for `Oc1cc(Nc2ccnc3cc(-c4cccc(CN5CCOCC5)c4)ccc23)c(F)cc1Cl` are 4.47%, 4.48% and 3.67%.
On the same counts, the results for `NC1CCN(Cc2cccc(-c3ccc(-c4nc5ccccc5[nH]4)cc3)c2)C1` (stereo not given) are -1.1%, 2.18% and 1.99%.
Consider `Cc1ccc(O)cc1Nc1ccnc2cc(-c3csc(CN4CCN(C)CC4)n3)ccc12`, for which the inhibition was determined as 8.26% in test [1], 5.93% in test [2] and 5.57% in test [3].
On the same counts, the results for `CN1CCN(c2cc(NC(=O)Nc3ccc(-c4ccncc4)c(Cl)c3)ccc2Br)CC1` are 10.9%, 8.89% and 10.5%.
On the same counts, the results for `CC(=O)NCCNCc1cccc(C(=O)NCc2cccc(C(F)(F)F)c2)c1` are 3.26%, 5.92% and 4.88%.
In the same order, the values of `O=[N+]([O-])c1ccccc1C=NN=c1c2c([nH]c3ccccc13)CCCC2` are 20.8%, 17.5% and 12%.
Regarding `CCN(CC)CCn1c2ccccc2c2ccc(C(=O)Nc3ccc4sc(C)nc4c3)cc21`, the values for the inhibition in test [1], in test [2] and in test [3] were 13.2%, 11.9% and 8.05%, respectively.
In the same order, the values of `O=C(c1cccs1)N(Cc1cccc(-c2ccc(CNCCc3ccccc3)cc2)c1)C1CCN(Cc2ccccc2)CC1` are 9.9%, 7.55% and 9.34%.
As for `N#Cc1ccc(N(CCOc2ccc(Cl)c(F)c2)Cc2ccccc2C(F)(F)F)cc1C(F)(F)F`, the inhibition in test [1] is 3.18%; in test [2], 0.42%; in test [3], -1.25%.
On the same counts, the results for `CC(=O)Oc1c(C2C=CCCC2)c(OC(C)=O)c2ccccc2c1OC(C)=O` (stereo not given) are 1.04%, 3.27% and 1.98%.
In the same order, the values of `O=C1CC(C(=O)O)CC(=O)N1` are -3.7%, -2.75% and -0.61%.
